Screens: PubChem BioAssay, several laboratories
Most compounds without a hit are left out; they make up all but 4.1% or so of the library.
hgDAF12 agonist: agonists of H. glycines DAF-12 nuclear receptor | HEK293 GAL4-hgDAF12 UAS-luciferase reporter, agonist luminescence; normalized to butyrate control | activation, % at 6.8 µM | hit rate 1.8% among 370,000;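 active = activation above a cutoff set at the mean of all screened compounds plus 3 SD, cut at about 10% in these data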
DAX1 inh-1: inhibitors of DAX1 repression of SF-1 activated StAR promoter. HEK293T StAR-luciferase reporter, SF-1/DAX-1 repression relief. inhibition, % at 6.8 µM. hit rate 1.1% among 370,000;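 active = inhibition above the mean over all tested compounds plus 3 SD, cut at about 3.6% in these data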;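 note: higher inhibition means more luminescence from relief of DAX-1 repression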
hcDAF-12 act: activators of H. contortus DAF-12 nuclear receptor; HEK293 hcDAF-12 lit1-tk-luc reporter, luminescence; 0% DMSO, 100% Δ7-dafachronic acid; activation, % at 6.8 µM; hit rate 1.4% among 370,000; AID 652067;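 active = activation above the mean of all tested compounds plus 3 SD, cut at about 5.5% in these data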
PolyA inh: yeast polyadenylation inhibition. S. cerevisiae SKY197-pL101 polyadenylation reporter, beta-gal luminescence; efflux-impaired pdr1/pdr3 knockout yeast; score 100 = 6 SD above DMSO. activity score, % at 12 µM. hit rate 0.02% among 300,000;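 active = lowest replicate activity score at least 50, where 100 means six control SD above control mean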;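 note: yeast exposed to compound for 9 h at 30 °C; higher score means more reporter readthrough which indicates perturbed polyadenylation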
ssDAF-12 act: S. stercoralis DAF-12 activation, primary screen. HEK293 ssDAF-12/GRIP1 lit1-tk-luc reporter, luminescence; % of 3 µM dafachronic acid response. activation, % at 6.8 µM. hit rate 1% among 370,000;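 active = activation above the mean over all tested compounds plus 3 SD, cut at about 0.9% in these data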
DAX1 inh-2: NR0B1 (DAX1) inhibition; P51843; HEK293 Gal4-DAX1 luciferase reporter, luminescence; inhibition, % at 6.75 µM; hit rate 0.99% among 340,000; AID 504766;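 active = inhibition above the mean over all tested compounds plus 3 SD, cut at about 4.2% in these data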;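 note: inhibition shows as a rise in luminescence from relieved DAX1 repression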
Target sequence (P51843 207-470 limits assumed): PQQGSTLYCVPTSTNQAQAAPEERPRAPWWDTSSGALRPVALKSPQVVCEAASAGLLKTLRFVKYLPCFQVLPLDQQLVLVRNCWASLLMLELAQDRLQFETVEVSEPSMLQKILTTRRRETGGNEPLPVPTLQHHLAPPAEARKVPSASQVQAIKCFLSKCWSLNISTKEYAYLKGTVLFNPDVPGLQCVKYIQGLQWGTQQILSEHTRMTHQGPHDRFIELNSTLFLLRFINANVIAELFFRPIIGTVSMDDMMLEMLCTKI
Numbers stand for hits; 0 = inactive; - = not tested or not shown.

SMILES | hgDAF12 agonist | DAX1 inh-1 | hcDAF-12 act | PolyA inh | ssDAF-12 act | DAX1 inh-2
COc1cccc(NC(=O)CSc2ccccn2)c1 | 12.6 | 0 | 0 | 0 | 0 | 0
C[C@H](CO)N1C[C@H](C)[C@@H](CN(C)C(=O)Nc2ccc3c(c2)OCO3)OCc2cn(nn2)CCCC1=O | 0 | 0 | 0 | - | 0 | -
C[C@@H]1COc2cc(N3CCSCC3)ccc2S(=O)(=O)N1C | 0 | 0 | 0 | - | 0 | -
CC(=O)c1ccc(N=Nc2c(C)[nH]n(-c3ccccc3)c2=O)cc1 | 0 | 0 | 0 | 0 | 0.9 | 0
COc1cc([N+](=O)[O-])ccc1NC(=S)Nc1cccc(C(=O)O)c1 | 0 | 0 | 7.0 | 0 | 0 | 0
CCC(c1nc2ccccc2[nH]1)n1c(=O)c(-c2ccco2)nc2ccccc21 (stereo not given) | 0 | 0 | 0 | - | 0 | -
COc1ccc(C(=O)c2[nH]c(N)c(C(=O)NCCc3c[nH]c4ccccc34)c2-c2ccc(Br)cc2)cc1 | 0 | 0 | 0 | - | 0 | -
COC(=O)[C@@]12C[C@@H](CC(=O)NCCC(C)C)C(=O)N(CCc3ccc(OC)c(OC)c3)C1=CCC(C)(C)C2 | 0 | 4.4 | 0 | - | 0 | -
COC(=O)c1ccc(CSc2nc3c(c(=O)[nH]2)CCC3)cc1 | 0 | 3.7 | 0 | - | 0 | -
O=C1c2ccccc2C(=O)N1CCOc1cccc(Br)c1 | 0 | 4.4 | 0 | 0 | 0 | 0
O=C(CN1CCCCC1)N=Nc1c(O)[nH]c2ccccc12 | 0 | 0 | 0 | 0 | 0 | 0
O=C(O)CSCc1nc2scc(-c3ccccc3)c2c(=O)[nH]1 | 0 | 0 | 0 | 0 | 0 | 5.8
CC[C@]12C(=O)N(C)C[C@H]([C@@H]3C(=O)N(C)C(=O)[C@@H]31)N2C(=O)c1ccc(Cl)cc1 | 0 | 0 | 0 | - | 0 | 0
Cc1ccsc1C=Nn1c(-c2n[nH]c3c2CCC3)n[nH]c1=S | 0 | 0 | 0 | - | 0 | -
Cc1c[nH]c2ccccc12 | - | - | - | - | - | 0
COc1cc(/C=C2\SC(=Nc3ccccc3OC)NC2=O)ccc1O | 0 | 0 | 0 | 0 | 0 | 0
Cc1nc(NC(=S)NC(=O)COc2ccccc2Cl)ccc1Br | 0 | 0 | 0 | 0 | 0.9 | 0
COCCn1c(C(C)C)nc2oc3ccccc3c(=O)c2c1=O | 0 | 0 | 0 | 0 | 0 | 0
CCOC(=O)c1c(C)[nH]c(C(=O)CSc2nccc(C)n2)c1C | 0 | 0 | 0 | 0 | 0 | 0
O=C(CSc1ccccn1)Nc1ccc2c(c1)OCO2 | 0 | 0 | 0 | 0 | 0 | -
Cc1cc(=O)nc2c3ccccc3n(CC(=O)NCCCN3CCCC3=O)n12 | 0 | 0 | 6.0 | 0 | 0 | 0
CCNC(=S)N/N=C/c1cc(C)n(-c2ccc(Cl)cc2)c1C | 10.9 | 0 | 0 | 0 | 0 | 0
O=C(COc1ccc2ccccc2c1Br)N1CCCC1 | 0 | 3.9 | 0 | 0 | 0 | 0
CCCOC(=O)C1=C(C)NC2=C(C(=O)CCC2)C1c1cccs1 (stereo not given) | 0 | 0 | 0 | 0 | 2.1 | 0
Clc1ccc(-c2nnc(SCc3cccc4ccccc34)n2Cc2ccco2)cc1 | 0 | 0 | 0 | - | 0 | -
SMILES | hgDAF12 agonist | DAX1 inh-1 | hcDAF-12 act | PolyA inh | ssDAF-12 act | DAX1 inh-2
COCCC(=O)N1CCC(Oc2ccc(C(=O)NCCSC)cc2)CC1 | 0 | 0 | 0 | 0 | 0 | 6.9
Cc1cc(F)ccc1C(O)c1ncc(-c2ccc3ccccc3c2)[nH]1 (stereo not given) | 0 | 3.7 | 0 | - | 0 | -
O=C(Nc1nccs1)C1=COCCO1 | 0 | 0 | 0 | - | 0 | 0
O=c1[nH]c(/C=C/c2ccc(Br)cc2)nc2ccccc12 | 0 | 0 | 0 | 0 | 0 | 0
COc1ccc(C(=O)/C=C/Nc2cccc(C)n2)cc1OC | 10.8 | 0 | 0 | 0 | 0 | 0
CCCC(C)NC(=O)COC(=O)c1cccc(NS(C)(=O)=O)c1 (stereo not given) | 0 | 0 | 0 | 0 | 0 | 4.6
CC1(C)C2CC=C(/C=N/NC(=S)Nc3cccnc3)C1C2 (stereo not given) | 0 | 0 | 0 | 0 | 1.0 | 0
COc1cc(/C=N/n2cnnc2)ccc1OCc1ccc(C)cc1 | 12 | 0 | 0 | 0 | 0 | 0
CC1CCCCC1=NNC(=O)c1ccccc1 (stereo not given) | 0 | 4.1 | 0 | - | 0 | 5.9
CC(CCOC1=NS(=O)(=O)c2ccccc21)NC(=O)C(=O)Nc1ccccc1 (stereo not given) | 0 | 0 | 0 | 0 | 0 | 0
COc1ccc(NC(=O)NC(=O)c2ccccc2)cc1 | 0 | 0 | 0 | 0 | 0 | 0
